Measured values from PubChem BioAssay (NCATS).
Results filed as inconclusive are left out. Activity calls are given as the source filed them. The call rests on the fitted dose curve; in most records, active means well fitted inhibition curve with a large enough effect; inconclusive means small, poorly fitted or top-dose-only effect; inactive means no such curve, though single readings can be large or run the other way.

biological target: Cytochrome P450 2C9 (Homo sapiens) (UniProt P11712); assay: qHTS Assay for Inhibitors and Substrates of Cytochrome P450 2C9 (AID 883); details: recombinant CYP2C9, luciferin-H luminescence, 60 min; series mostly up to 11.4 µM; further: nearly all actives have a fitted effect of over 60% in size
Method in brief: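 Turnover of Luciferin-H (100uM, KM) by 10nM human CYP2C9 was measured over 60 min at 37C with NADPH regeneration; inhibitors and some substrates reduce luminescence. Data normalized to sulphaphenazole 57uM.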

Cytochrome P450 2C9 (Homo sapiens), sequence (P11712 whole entry, looked up): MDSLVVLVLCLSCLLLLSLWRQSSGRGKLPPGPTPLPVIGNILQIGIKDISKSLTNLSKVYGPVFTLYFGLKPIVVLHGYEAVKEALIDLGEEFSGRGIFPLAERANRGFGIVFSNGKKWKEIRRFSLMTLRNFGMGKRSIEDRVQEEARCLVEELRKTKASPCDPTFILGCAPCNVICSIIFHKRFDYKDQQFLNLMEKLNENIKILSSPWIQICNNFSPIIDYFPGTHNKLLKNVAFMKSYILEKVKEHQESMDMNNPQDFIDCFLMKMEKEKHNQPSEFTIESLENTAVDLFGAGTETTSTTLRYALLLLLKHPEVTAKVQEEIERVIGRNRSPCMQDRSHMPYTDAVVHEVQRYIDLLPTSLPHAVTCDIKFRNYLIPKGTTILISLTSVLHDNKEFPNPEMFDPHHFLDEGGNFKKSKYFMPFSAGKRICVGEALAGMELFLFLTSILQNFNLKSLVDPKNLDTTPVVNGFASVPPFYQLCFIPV

Potency, inactive:
CCOP(=O)(CC(C(C)=O)C(O)c1ccccc1)OCC (configuration not stated), O=C(/C=N/O)NCCCCNC(=O)/C=N/O, CCOC(=O)[C@]1(C(/C=C/c2ccco2)NC(=O)OC)CCCC1=O (some centres not stated), CCOC(=O)CCCCC1=CC2=CC(=O)C(C)(O)C(=O)C2=CO1 (configuration not stated), COc1cc(C2c3[nH]c4ccccc4c3CC3C(=O)N4C(Cc5c([nH]c6ccccc56)C4c4cc(OC)c(OC)c(OC)c4)C(=O)N32)cc(OC)c1OC (configuration not stated), CNc1ccccc1C(=O)OCC(=O)c1ccccc1, CCCCC1CN2C(CCC(C)C2c2ccc(Br)cc2)C(=O)O1 (configuration not stated), COc1cccc(C2NC(C(=O)O)CCC2C)c1 (configuration not stated), C=CCc1cccc(C2NC(C(=O)O)CCC2C)c1 (configuration not stated), CC12C=C(/C=C/C=C/c3ccco3)C(C)(C1)C(/C=C/c1ccco1)CC2=O (configuration not stated), CC(=O)Nc1ccc(C2NC(C(=O)O)CCC2C)cc1 (configuration not stated), O=C1C2Cc3c([nH]c4ccccc34)C(c3ccccc3)N2C(=O)C2Cc3c([nH]c4ccccc34)C(c3ccccc3)N12 (configuration not stated), OCC1OC(c2ccccc2)C=CC1Oc1cc(Cl)cc(Cl)c1 (configuration not stated), COC(=O)NC(/C=C/c1ccco1)[C@@]1(C(=O)OC)CCCC1=O (some centres not stated), CC1C=CCCOC1c1ccccc1 (configuration not stated), CCN1C(C)=C(C(=O)OC)C(c2ccccc2)N2C(=O)[C@@]3(C(=O)OC)O[C@@]12C1C(=O)N(C)C(=O)C13 (some centres not stated), COc1ccc(OCC2CC3C(CCC(C)C3c3ccc(Br)cc3)C(=O)O2)cc1 (configuration not stated)
